# “And” between values parts separate entries of the source, which are not always exact repeats. Equal values may be shown once. Unmarked numbers belong to inactive results. Inconclusive results are not listed. A call without a number means that no potency is given here. The source made the active and inactive calls. Calls follow the shape of the dose curve; as a rule, active = well fitted curve in the direction sought with a large enough effect in the repeat runs; inconclusive = weak or mixed curves; inactive = no such curve, though single readings can be large; an effect the other way counts as inactive or inconclusive.
# How the values were obtained:
# [1] = Human pregnane X receptor (PXR) small molecule agonists, qHTS cell viability counter screen (AID 1346977); also: nearly all actives have a fitted effect of over 50% in size
# In short: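 Cytotoxicity counter screen run in the same wells as the PXR luciferase assay, using PXR-Luc HepG2 cells in charcoal-stripped serum medium. Viability: CellTiter-Fluor fluorescence after 24hr compound treatment.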
# [2] = Caspase-3/7 induction in HepG2 cells by small molecules, qHTS assay (AID 1346978); also: nearly all actives have a fitted effect of over 15% in size
# In short: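 Wild-type HepG2 cells (2,000/well) were settled 5 h at 37 C, 5% CO2, then exposed to compounds in DMSO for 17 h. Caspase-3/7 activity was read by luminescence 30 min after adding Caspase-Glo 3/7 reagent at room temperature.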
# [3] = Caspase-3/7 induction in CHO-K1 cells by small molecules, qHTS cell viability counter screen (AID 1346979); also: nearly all actives have a fitted effect of over 35% in size
# In short: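 Cytotoxicity counter screen run in parallel with the caspase-3/7 assay: CHO-K1 cells, 16hr compound treatment at 37C, then CellTiter-Fluor for 1hr before fluorescence reading.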
# [4] = Caspase-3/7 induction in CHO-K1 cells by small molecules, qHTS assay (AID 1346980); also: nearly all actives have a fitted effect of over 15% in size
# In short: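 Wild-type cells were seeded at 1,500 per well and settled 5 hr at 37 C, 5% CO2, then exposed to DMSO-dissolved compounds for 17 hr. Caspase-Glo 3/7 reagent was added, and luminescence was read after 30min at room temperature.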
# [5] = Caspase-3/7 induction in HepG2 cells by small molecules, qHTS cell viability counter screen (AID 1346981); also: series mostly up to about 92 µM; nearly all actives have a fitted effect of over 30% in size
# In short: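 In this quantitative HTS counter screen, compounds delivered in DMSO were left on unmodified HepG2 cells for 16 hr at 37 C. Viability was then determined fluorometrically with CellTiter-Fluor, in parallel with caspase-3/7 induction in the same wells.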
# [6] = molecular target: Nuclear receptor subfamily 1 group I member 2 (Homo sapiens) (UniProt O75469); assay: Human pregnane X receptor (PXR) small molecule agonists, qHTS assay (AID 1346982); also: nearly all actives have a fitted effect of over 35% in size
# In short: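 Reporter HepG2 cells expressing PXR-Luc are cultured in charcoal-stripped FBS (5%), treated with compounds for 24 hr at 37 C, and assayed by ONE-Glo luminescence after 30 min at room temperature.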
# [7] = molecular target: Nuclear receptor subfamily 1 group I member 2 (Rattus norvegicus) (UniProt Q9R1A7); assay: Rat pregnane X receptor (rPXR) activation by small molecules, qHTS assay (AID 1346983); conditions: rPXR luciferase reporter cells, One-Glo luminescence, 24 h; max activation: active compounds read high; also: nearly all actives have a fitted effect of over 20% in size
# In short: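 Cell-based rPXR luciferase reporter assay, 2,000 cells per well, rested 5hr at 37 C before compound addition in DMSO, then 24 hr at 37 C. One-Glo reagent was added and luminescence read after 30 min at room temperature.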
# [8] = molecular target: Nuclear receptor subfamily 1 group I member 2 (Homo sapiens) (UniProt O75469); assay: CYP3A4 induction through human pregnane X receptor (PXR) by small molecules, qHTS assay (AID 1346984); also: nearly all actives have a fitted effect of over 40% in size
# In short: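 Induction measured in HepG2-based DPX-2 cells co-expressing human PXR and a CYP3A4 promoter-driven luciferase. After a 24-hour compound exposure, cells received CYP3A4 luciferin substrate at 3uM final for 3 hours, and light output was then recorded.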
# [9] = molecular target: Cytochrome P450 2D6 (Homo sapiens) (UniProt P10635); assay: Cytochrome P450 Family 2 Subfamily D Member 6 (CYP2D6) small molecule antagonists: luciferase reporter qHTS assay (AID 1671196); also: nearly all actives have a fitted effect of over 50% in size; also: potency is read from the fitted curve at half-maximal effect; as to activity change, negative = inhibition: series mostly up to about 120 µM
# In short: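 Test chemicals meet CYP2D6 plus proluciferin substrate (10 min, RT); NADPH regenerating solution then drives turnover for 1 h. Detection reagent halts the reaction; luminescence measured after 20 min.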
# [10] = molecular target: Cytochrome P450 2C19 (Homo sapiens) (UniProt P33261); assay: Cytochrome P450 Family 2 Subfamily C Member 19 (CYP2C19) small molecule antagonists: luciferase reporter qHTS assay (AID 1671197); also: series mostly up to about 120 µM; nearly all actives have a fitted effect of over 65% in size
# In short: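 Quantitative high-throughput screen of the Tox21 library using CYP2C19 with proluciferin substrate. Reaction: NADPH regeneration, 37C, 1 h, after 10 min compound preincubation at room temperature. Readout: luminescence.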
# [11] = molecular target: Cytochrome P450 2C9 (Homo sapiens) (UniProt P11712); assay: Cytochrome P450 Family 2 Subfamily C Member 9 (CYP2C9) small molecule antagonists: luciferase reporter qHTS assay (AID 1671198); also: series mostly up to about 120 µM; nearly all actives have a fitted effect of over 50% in size
# In short: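 CYP2C9 activity was measured with a P450-Glo proluciferin substrate. Enzyme–substrate mix was held with compound for 10 min at room temperature, then NADPH regeneration solution was added for 1 h at 37C. Luciferin product was read as luminescence.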
# [12] = molecular target: Cytochrome P450 1A2 (Homo sapiens) (UniProt P05177); assay: Cytochrome P450 Family 1 Subfamily A Member 2 (CYP1A2) small molecule antagonists: luciferase reporter qHTS assay (AID 1671199); also: series mostly up to about 120 µM; nearly all actives have a fitted effect of over 50% in size
# In short: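 Steps: enzyme-substrate mix dispensed; test compounds and furafylline control pinned in; 10 min room temperature; NADPH regeneration solution added, 1 h; reaction stopped with luciferin detection reagent; luminescence read after 20 min.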
# [13] = molecular target: Voltage-gated inwardly rectifying potassium channel KCNH2 (Homo sapiens) (UniProt Q12809); assay: Human Ether-a-go-go-Related Gene (hERG) channel small molecule antagonists: fluorescence cell-based qHTS assay (AID 1671200)
# In short: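 Fluorescence at 540 nm emission (480 nm excitation) was recorded kinetically for 2 min at 1-second intervals once the thallium-containing stimulus reached cells previously loaded with FluxOR II dye.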
# [14] = molecular target: Cytochrome P450 3A4 (Homo sapiens) (UniProt P08684); assay: Cytochrome P450 Family 3 Subfamily A Member 4 (CYP3A4) small molecule antagonists: luciferase reporter qHTS assay (AID 1671201)
# In short: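 qHTS, 1536-well. CYP3A4 + proluciferin substrate, cpd 10 min RT → NADPH regen 1 h RT → detection reagent 20 min → luminescence (RLU). Ketoconazole positive control.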
# [15] = molecular target: Nuclear receptor subfamily 1 group I member 2 (Homo sapiens) (UniProt O75469); assay: Human pregnane X receptor (PXR) activation by small molecules, qHTS assay (AID 1346985); also: nearly all actives have a fitted effect of over 40% in size
# In short: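 DPX-2 cells (HepG2 co-transfected with a PXR response element and a CYP3A4-promoter luciferase construct) were seeded at 2,000 per well, rested 5 hr at 37C, then exposed to DMSO-dissolved compounds for 24 hr. Activation was read as luciferase luminescence.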
# Cytochrome P450 2C19 (Homo sapiens), sequence (P33261 whole entry, looked up): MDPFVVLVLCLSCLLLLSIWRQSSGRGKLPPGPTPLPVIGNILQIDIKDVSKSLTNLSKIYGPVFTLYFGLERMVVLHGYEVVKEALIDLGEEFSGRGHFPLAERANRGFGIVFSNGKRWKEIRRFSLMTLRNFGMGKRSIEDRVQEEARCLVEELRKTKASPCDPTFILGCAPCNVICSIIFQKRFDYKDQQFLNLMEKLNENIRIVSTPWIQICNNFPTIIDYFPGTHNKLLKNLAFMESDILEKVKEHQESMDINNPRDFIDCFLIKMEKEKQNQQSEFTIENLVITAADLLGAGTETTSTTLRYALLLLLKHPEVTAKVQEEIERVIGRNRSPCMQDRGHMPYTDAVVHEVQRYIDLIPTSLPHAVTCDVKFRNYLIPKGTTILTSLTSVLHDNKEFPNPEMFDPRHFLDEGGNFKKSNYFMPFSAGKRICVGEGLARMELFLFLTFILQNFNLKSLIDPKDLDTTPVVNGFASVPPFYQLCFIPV
# Cytochrome P450 2C9 (Homo sapiens), sequence (P11712 whole entry, looked up): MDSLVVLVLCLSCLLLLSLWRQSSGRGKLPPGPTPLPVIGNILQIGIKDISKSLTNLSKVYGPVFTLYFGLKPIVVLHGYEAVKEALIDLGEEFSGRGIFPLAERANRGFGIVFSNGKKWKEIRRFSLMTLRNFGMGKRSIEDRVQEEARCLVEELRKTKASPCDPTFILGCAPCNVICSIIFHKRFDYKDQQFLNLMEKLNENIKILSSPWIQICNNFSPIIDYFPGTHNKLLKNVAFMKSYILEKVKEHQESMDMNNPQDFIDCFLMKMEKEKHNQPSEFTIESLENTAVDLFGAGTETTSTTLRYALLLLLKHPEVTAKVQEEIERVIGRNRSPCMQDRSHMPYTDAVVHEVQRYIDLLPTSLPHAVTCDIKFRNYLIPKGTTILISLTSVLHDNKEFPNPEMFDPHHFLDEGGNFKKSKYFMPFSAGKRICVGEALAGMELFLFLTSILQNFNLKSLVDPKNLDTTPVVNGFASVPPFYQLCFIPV
# Nuclear receptor subfamily 1 group I member 2 (Homo sapiens), sequence (O75469 whole entry, looked up): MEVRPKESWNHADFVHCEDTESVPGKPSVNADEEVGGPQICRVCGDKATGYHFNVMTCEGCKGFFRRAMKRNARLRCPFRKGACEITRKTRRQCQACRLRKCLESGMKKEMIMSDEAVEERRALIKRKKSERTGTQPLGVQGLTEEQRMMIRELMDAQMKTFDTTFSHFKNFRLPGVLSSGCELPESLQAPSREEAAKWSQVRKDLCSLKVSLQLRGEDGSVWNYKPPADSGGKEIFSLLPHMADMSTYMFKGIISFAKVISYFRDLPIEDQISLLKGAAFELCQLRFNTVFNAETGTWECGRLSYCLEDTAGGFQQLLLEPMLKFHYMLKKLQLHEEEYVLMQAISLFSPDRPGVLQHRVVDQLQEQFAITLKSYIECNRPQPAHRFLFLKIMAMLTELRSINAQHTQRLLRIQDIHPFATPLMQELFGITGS
# Voltage-gated inwardly rectifying potassium channel KCNH2 (Homo sapiens), sequence (Q12809 whole entry, looked up): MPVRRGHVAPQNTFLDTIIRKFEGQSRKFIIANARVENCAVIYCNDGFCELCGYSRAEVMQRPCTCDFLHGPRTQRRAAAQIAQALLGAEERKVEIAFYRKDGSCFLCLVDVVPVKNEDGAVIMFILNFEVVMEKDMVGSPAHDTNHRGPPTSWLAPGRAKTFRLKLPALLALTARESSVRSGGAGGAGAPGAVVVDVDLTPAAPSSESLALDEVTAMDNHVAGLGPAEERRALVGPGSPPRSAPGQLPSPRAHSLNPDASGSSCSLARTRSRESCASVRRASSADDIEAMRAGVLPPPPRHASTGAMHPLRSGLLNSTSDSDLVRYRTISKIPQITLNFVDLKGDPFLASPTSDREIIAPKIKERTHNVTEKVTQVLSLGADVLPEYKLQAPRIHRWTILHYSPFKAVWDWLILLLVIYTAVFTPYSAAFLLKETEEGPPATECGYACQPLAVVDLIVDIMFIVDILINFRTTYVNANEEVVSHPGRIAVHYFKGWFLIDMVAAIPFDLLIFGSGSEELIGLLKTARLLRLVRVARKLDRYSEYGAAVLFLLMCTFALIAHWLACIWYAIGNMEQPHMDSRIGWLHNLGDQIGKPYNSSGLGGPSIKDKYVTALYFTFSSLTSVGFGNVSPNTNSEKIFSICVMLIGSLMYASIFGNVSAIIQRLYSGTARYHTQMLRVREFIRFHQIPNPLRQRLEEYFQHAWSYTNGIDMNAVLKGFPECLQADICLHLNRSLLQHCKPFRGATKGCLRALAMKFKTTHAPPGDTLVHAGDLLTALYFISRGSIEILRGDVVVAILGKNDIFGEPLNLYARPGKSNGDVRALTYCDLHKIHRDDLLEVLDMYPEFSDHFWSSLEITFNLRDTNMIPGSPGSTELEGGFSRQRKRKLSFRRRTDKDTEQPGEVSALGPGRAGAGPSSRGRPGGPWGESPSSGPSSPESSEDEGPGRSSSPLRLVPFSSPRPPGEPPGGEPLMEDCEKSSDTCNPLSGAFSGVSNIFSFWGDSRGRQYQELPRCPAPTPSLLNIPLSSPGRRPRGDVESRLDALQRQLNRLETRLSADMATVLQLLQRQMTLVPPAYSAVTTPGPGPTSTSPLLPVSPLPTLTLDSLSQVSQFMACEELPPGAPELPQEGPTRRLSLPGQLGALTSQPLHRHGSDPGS
# Nuclear receptor subfamily 1 group I member 2 (Rattus norvegicus), sequence (Q9R1A7 whole entry, looked up): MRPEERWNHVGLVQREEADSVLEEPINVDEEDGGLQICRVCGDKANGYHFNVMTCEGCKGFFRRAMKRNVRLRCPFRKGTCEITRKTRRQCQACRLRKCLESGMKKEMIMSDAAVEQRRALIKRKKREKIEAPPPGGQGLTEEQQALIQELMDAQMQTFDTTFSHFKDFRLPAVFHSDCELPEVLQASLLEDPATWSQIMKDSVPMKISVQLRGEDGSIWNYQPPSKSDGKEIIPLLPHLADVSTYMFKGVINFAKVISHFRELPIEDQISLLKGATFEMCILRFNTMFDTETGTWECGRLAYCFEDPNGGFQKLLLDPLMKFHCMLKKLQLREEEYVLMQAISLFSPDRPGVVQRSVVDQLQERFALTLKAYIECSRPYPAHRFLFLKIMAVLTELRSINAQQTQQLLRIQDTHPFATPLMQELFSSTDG
# Cytochrome P450 3A4 (Homo sapiens), sequence (P08684 whole entry, looked up): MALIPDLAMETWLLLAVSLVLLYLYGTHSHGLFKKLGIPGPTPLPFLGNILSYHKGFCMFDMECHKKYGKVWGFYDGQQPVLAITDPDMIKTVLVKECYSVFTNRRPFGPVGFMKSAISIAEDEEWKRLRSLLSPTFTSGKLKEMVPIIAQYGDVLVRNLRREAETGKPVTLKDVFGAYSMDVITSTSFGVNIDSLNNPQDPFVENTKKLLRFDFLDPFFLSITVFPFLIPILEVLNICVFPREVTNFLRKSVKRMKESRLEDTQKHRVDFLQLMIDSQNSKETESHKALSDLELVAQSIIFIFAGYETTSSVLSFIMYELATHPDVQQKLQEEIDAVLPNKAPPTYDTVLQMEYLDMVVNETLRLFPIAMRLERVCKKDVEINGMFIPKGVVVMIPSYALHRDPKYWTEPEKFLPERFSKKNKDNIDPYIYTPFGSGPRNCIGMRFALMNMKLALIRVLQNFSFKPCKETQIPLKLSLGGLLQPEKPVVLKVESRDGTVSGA
# Cytochrome P450 1A2 (Homo sapiens), sequence (P05177 whole entry, looked up): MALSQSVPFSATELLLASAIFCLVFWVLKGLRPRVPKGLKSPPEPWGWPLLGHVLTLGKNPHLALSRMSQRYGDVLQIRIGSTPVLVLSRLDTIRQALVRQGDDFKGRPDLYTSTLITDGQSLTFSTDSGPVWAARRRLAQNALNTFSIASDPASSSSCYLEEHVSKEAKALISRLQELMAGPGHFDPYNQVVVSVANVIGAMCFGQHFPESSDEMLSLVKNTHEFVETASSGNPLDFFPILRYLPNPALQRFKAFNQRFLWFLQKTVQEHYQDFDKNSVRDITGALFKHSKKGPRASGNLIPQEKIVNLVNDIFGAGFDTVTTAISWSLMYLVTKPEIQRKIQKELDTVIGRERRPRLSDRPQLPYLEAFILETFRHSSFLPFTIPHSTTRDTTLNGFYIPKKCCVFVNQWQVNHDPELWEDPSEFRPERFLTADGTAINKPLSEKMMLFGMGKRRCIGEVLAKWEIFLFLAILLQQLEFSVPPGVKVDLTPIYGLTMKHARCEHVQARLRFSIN
# Cytochrome P450 2D6 (Homo sapiens), sequence (P10635 whole entry, looked up): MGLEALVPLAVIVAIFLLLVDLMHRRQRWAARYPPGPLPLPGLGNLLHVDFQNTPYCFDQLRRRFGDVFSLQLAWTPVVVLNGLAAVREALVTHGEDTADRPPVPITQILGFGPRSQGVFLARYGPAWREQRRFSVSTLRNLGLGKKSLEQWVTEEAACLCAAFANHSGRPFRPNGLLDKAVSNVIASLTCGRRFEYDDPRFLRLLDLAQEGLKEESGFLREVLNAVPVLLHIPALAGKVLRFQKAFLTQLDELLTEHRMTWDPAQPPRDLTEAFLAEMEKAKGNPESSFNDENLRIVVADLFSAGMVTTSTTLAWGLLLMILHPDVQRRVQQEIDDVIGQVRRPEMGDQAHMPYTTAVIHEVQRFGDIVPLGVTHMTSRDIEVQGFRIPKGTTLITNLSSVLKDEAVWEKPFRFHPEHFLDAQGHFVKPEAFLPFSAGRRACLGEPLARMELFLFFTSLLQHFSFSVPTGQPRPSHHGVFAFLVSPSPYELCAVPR
compound,measurement,setting,value
CC(=O)Nc1ccc(OCC(O)CNC(C)C)cc1 (centres undefined),Potency,[1],inactive
same,outcome,[2],inactive
same,Potency,[3],inactive
same,outcome,[4],inactive
same,Potency,[5],inactive
same,Potency,[6],inactive
same,max activation,[7],0.433%
same,Potency,[8],inactive
same,Potency,[9],inactive
same,Potency,[10],inactive
same,Potency,[11],inactive
same,Potency,[12],inactive
same,Potency,[13],inactive
same,Potency,[14],inactive
O=C(O)Cc1csc(-c2ccc(Cl)cc2)n1,Potency,[1],inactive
same,outcome,[2],inactive
same,Potency,[3],inactive
same,outcome,[4],inactive
same,Potency,[5],inactive
same,Potency,[6],inactive
same,max activation,[7],-2.73%
same,Potency,[8],inactive
same,Potency,[15],inactive
same,Potency,[9],inactive
same,Potency,[10],inactive
same,Potency,[11],inactive
same,Potency,[12],inactive
same,Potency,[13],inactive
same,Potency,[14],inactive
CCOC(=O)OC(C)OC1=C(C(=O)Nc2ccccn2)N(C)S(=O)(=O)c2ccccc21 (centres undefined),Potency,[1],inactive
same,outcome,[2],inactive
same,Potency,[3],inactive
same,outcome,[4],inactive
same,Potency,[5],inactive
same,Potency,[6],inactive
same,max activation,[7],-2.57%
same,Potency,[8],inactive
same,Potency,[15],inactive
same,Potency,[12],inactive
same,Potency,[13],inactive
same,Potency,[14],inactive
Nc1c2c(nc3c1CCC3)CCCC2,Potency,[1],inactive
same,outcome,[2],inactive
same,Potency,[3],inactive
same,outcome,[4],inactive
same,Potency,[5],inactive
same,Potency,[6],inactive
same,max activation,[7],-1.69%
same,Potency,[8],inactive
same,Potency,[10],inactive
same,Potency,[11],inactive
same,Potency,[12],inactive
same,Potency,[13],inactive
same,Potency,[14],inactive
C[N+]12CCC(CC1)C(OC(=O)C(O)(c1ccccc1)c1ccccc1)C2 (centres undefined),Potency,[1],inactive
same,outcome,[2],inactive
same,Potency,[3],inactive
same,outcome,[4],inactive
same,Potency,[5],inactive
same,Potency,[6],inactive
same,max activation,[7],-2.26%
same,Potency,[8],inactive
same,Potency,[10],inactive
same,Potency,[11],inactive
same,Potency,[13],inactive
[O-][n+]1cccc(CO)c1,Potency,[1],inactive
same,outcome,[2],inactive
same,Potency,[3],inactive
same,outcome,[4],inactive
same,Potency,[5],inactive
same,Potency,[6],inactive
same,max activation,[7],-1.15%
same,Potency,[8],inactive
same,Potency,[15],inactive
same,Potency,[9],inactive
same,Potency,[10],inactive
same,Potency,[11],inactive
same,Potency,[12],inactive
same,Potency,[13],inactive
same,Potency,[14],inactive
CCCCCCCCCCOc1cc2c(=O)c(C(=O)OCC)c[nH]c2cc1OCC,"activity change, negative = cytotoxicity",[1],-1.67% [at 8.39 µM]
same,caspase activation,[2],0.159% [at 8.39 µM]
same,"activity change, negative = cytotoxicity",[3],0.813% [at 8.39 µM]
same,caspase-3/7 activation,[4],1.97% [at 8.39 µM]
same,"activity change, negative = cytotoxicity",[5],2.55% [at 8.39 µM]
same,activation,[6],-4.21% [at 8.39 µM]
same,max activation,[7],-1.23%
same,Potency,[8],inactive
same,"activity change, negative = inhibition",[10],52.8% [at 10.5 µM]
same,"activity change, negative = inhibition",[11],6.88% [at 10.5 µM]
same,"activity change, negative = inhibition",[12],7.05% [at 10.5 µM]
same,"activity change, negative = inhibition",[13],1.67% [at 6.97 µM]
CN1[C@@H]2CC[C@H]1CC(OC(=O)C(O)c1ccccc1)C2 (some centres undefined),Potency,[1],inactive
same,outcome,[2],inactive
same,Potency,[3],inactive
same,outcome,[4],inactive
same,Potency,[5],inactive
same,Potency,[6],inactive
same,max activation,[7],2.11% and -0.222%
same,Potency,[8],inactive
same,Potency,[15],inactive
same,Potency,[10],inactive
same,Potency,[11],inactive
same,Potency,[12],inactive
same,Potency,[13],inactive
same,Potency,[14],inactive
C[N+]1(C)CCCC(OC(=O)C(O)(c2ccccc2)c2ccccc2)C1 (centres undefined),Potency,[1],inactive
same,outcome,[2],inactive
same,Potency,[3],inactive
same,outcome,[4],inactive
same,Potency,[5],inactive
same,Potency,[6],inactive
same,max activation,[7],-3.64%
same,Potency,[8],inactive
same,Potency,[9],4.9 µM (active)
same,Potency,[10],inactive
same,Potency,[11],inactive
same,Potency,[12],inactive
same,Potency,[13],inactive

# From PubChem BioAssay (Tox21)
